Experimental data reported in PubChem BioAssay (NCATS).
Results filed as inconclusive are left out. Active and inactive are the calls of the source. Unless noted, the call rests on the fitted dose curve; in most records, active means well fitted curve in the direction sought with a large enough effect; inconclusive means small, poorly fitted or top-dose-only effect, or another doubt; inactive means no such curve, though single readings can be large; an effect the other way counts as inactive or inconclusive.

How the values were obtained:
[1] = P-glycoprotein substrates identified in KB-8-5-11 adenocarcinoma cell line, qHTS therapeutic library screen (AID 1346987); further: series mostly up to about 44 µM; nearly all actives have a fitted effect of over 65% in size
Summary of the method: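 P-gp-mediated resistance screen: KB-8-5-11 cells treated 72 h with compounds in dose-response. CellTiter-Glo viability.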

[2] = NS1 protein of Zika virus - qHTS assay to identify small molecule inhibitors in human HEK 293 cells (AID 1347053); further: series mostly up to about 46 µM; nearly all actives have a fitted effect of over 55% in size
Summary of the method: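 HEK 293 cells, seeded 20 h at 37 C, were pretreated with compound 1 h, then infected with ZIKV MR766 (MOI = 0.5) for 24 h. NS1 was read by TR-FRET with two anti-NS1 antibodies, normalized to uninfected and infected wells.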

[3] = qHTS for Inhibitors of the Functional Ribonucleoprotein Complex (vRNP) of Lassa (LASV) Arenavirus: LASV Primary Screen - GLuc reporter signal (AID 1347082; calls by dose curve; tested in HEK293 reporter line; further: series mostly up to about 57 µM; nearly all actives have a fitted effect of over 60% in size)
[4] = qHTS for Inhibitors of the Functional Ribonucleoprotein Complex (vRNP) of Lassa (LASV) Arenavirus: Viability assay - alamar blue signal for LASV Primary Screen (AID 1347083; calls by dose curve; tested in HEK293 reporter line; further: series mostly up to about 57 µM; nearly all actives have a fitted effect of over 80% in size)
[5] = qHTS for Inhibitors of the Functional Ribonucleoprotein Complex (vRNP) of Lymphocytic Choriomeningitis Arenaviruses (LCMV): Viability assay - alamar blue signal for LCMV Primary Screen (AID 1347085; calls by dose curve; tested in HEK293 reporter line; further: series mostly up to about 57 µM; nearly all actives have a fitted effect of over 80% in size)
[6] = molecular target: Nucleoprotein (Lymphocytic choriomeningitis virus (strain Armstrong)) (UniProt P09992); test: qHTS for Inhibitors of the Functional Ribonucleoprotein Complex (vRNP) of Lymphocytic Choriomeningitis Arenaviruses (LCMV): LCMV Primary Screen - GLuc reporter signal (AID 1347086; calls by dose curve; further: series mostly up to about 57 µM; nearly all actives have a fitted effect of over 70% in size)
[7] = qHTS of pediatric cancer cell lines to identify multiple opportunities for drug repurposing: Primary screen for TC32 cells (AID 1347089); further: nearly all actives have a fitted effect of over 60% in size
Summary of the method: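 Measured quantity: luminescence from CellTiter-Glo, reflecting metabolically active TC32 cells following 48 h of compound. Curves came straight from multi-point titrations, with 8 or 11 points in primary and 11 in confirmatory screening.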

[8] = qHTS of pediatric cancer cell lines to identify multiple opportunities for drug repurposing: Primary screen for DAOY cells (AID 1347090); further: series mostly up to about 46 µM; nearly all actives have a fitted effect of over 55% in size
Summary of the method: (§1)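 Eight- or eleven-point concentration series, 48 h treatment at 37 degrees C in growth media; readout CellTiter-Glo luminescence. Potency and efficacy were taken from the concentration-response curves.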

[9] = qHTS of pediatric cancer cell lines to identify multiple opportunities for drug repurposing: Primary screen for SJ-GBM2 cells (AID 1347091); further: potency means the concentration at half of the fitted maximal effect
Summary of the method: as §1

[10] = qHTS of pediatric cancer cell lines to identify multiple opportunities for drug repurposing: Primary screen for BT-37 cells (AID 1347094); further: series mostly up to about 57 µM
Summary of the method: (§2)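 Phenotypic viability qHTS, 48 h compound exposure, CellTiter-Glo luminescence read-out; multi-concentration dosing so that potency and efficacy derive directly from the primary screen's curves.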

[11] = qHTS of pediatric cancer cell lines to identify multiple opportunities for drug repurposing: Primary screen for NB-EBc1 cells (AID 1347095)
Summary of the method: as §2

[12] = qHTS of pediatric cancer cell lines to identify multiple opportunities for drug repurposing: Primary screen for U-2 OS cells (AID 1347096); further: nearly all actives have a fitted effect of over 50% in size
Summary of the method: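 Cells (500-1,000/well) in growth media were settled 5 h at 37 degrees C, then given compounds for 48 h. Viability was read as CellTiter-Glo luminescence. Primary runs used MIPE at 11 points (0.78 nM-46 µM) and NPC at 8 points (0.59 nM-46 µM); follow-ups used 11 points.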

[13] = qHTS of pediatric cancer cell lines to identify multiple opportunities for drug repurposing: Primary screen for A673 cells (AID 1347092); further: nearly all actives have a fitted effect of over 45% in size
Summary of the method: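 Cells are plated, rested 5 h, dosed by pintool, incubated 48 h, then lysed with CellTiter-Glo and read by luminescence. DMSO is the neutral control; bortezomib at 2.3 uM final is the positive control.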

[14] = qHTS of pediatric cancer cell lines to identify multiple opportunities for drug repurposing: Primary screen for SK-N-MC cells (AID 1347093); further: series mostly up to about 46 µM
Summary of the method: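 Metabolically active cells were quantified by ATP-dependent luminescence (CellTiter-Glo, 15 min at room temperature) following 48 h treatment. Cells had been plated at 500-1,000 per well and settled for 5 h beforehand.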

[15] = qHTS of pediatric cancer cell lines to identify multiple opportunities for drug repurposing: Primary screen for Saos-2 cells (AID 1347097); further: nearly all actives have a fitted effect of over 40% in size
Summary of the method: as §2

Measured: Potency

Chain of Nucleoprotein (Lymphocytic choriomeningitis virus (strain Armstrong)) (P09992 whole entry, looked up): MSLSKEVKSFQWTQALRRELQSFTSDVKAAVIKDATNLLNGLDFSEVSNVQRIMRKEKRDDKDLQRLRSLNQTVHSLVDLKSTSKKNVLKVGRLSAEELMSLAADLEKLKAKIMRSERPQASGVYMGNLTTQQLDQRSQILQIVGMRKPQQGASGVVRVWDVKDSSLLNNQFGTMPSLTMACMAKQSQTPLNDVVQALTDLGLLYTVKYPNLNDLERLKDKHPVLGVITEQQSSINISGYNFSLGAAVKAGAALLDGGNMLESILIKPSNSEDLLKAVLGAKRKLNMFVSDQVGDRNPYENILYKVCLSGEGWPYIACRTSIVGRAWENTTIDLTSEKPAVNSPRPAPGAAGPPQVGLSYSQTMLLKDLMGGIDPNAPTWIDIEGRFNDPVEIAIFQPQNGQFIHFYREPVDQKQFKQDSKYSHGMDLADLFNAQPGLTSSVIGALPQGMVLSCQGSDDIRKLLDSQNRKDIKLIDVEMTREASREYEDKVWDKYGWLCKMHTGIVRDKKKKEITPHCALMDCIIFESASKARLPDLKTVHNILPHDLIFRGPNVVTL

CN1CC[C@]23c4c5ccc(O)c4O[C@H]2[C@@H](O)C=C[C@H]3[C@H]1C5
not listed: [13] | [14] | [15]
inactive: all other assays above

O=C(O)c1ccc(=O)[nH]c1
not listed: [1]
inactive: all other assays above

COC1CC(=C(c2cccs2)c2cccs2)C[N+](C)(C)C1 (stereo not drawn)
not listed: [13]
inactive: all other assays above

CC(C)=CC1C(C(=O)OCN2C(=O)C3=C(CCCC3)C2=O)C1(C)C (stereo not drawn)
active: [9] 21.1 µM
not listed: [11] | [14] | [15]
inactive: all other assays above

CC(C)(S)[C@@H](N)C(=O)O
inactive: [3] | [4] | [5]

NC(=O)c1cnccn1
inactive: [3] | [4] | [5]

O=[N+]([O-])c1ccc(/C=N\O)o1
inactive: [3] | [4] | [5] | [6]

Nc1nc(Cl)nc2c1ncn2[C@@H]1O[C@H](CO)[C@@H](O)[C@@H]1F
inactive: [3]
